# TDP1 cell CPT = growth inhibition of DT40 Tdp1-/-;hTDP1 cells with camptothecin (screen for TDP1 inhibitors). chicken DT40 Tdp1-/-;hTDP1 cells + 20 nM CPT, ATP luminescence, 48 h. Potency, µM (series often up to 46.2 µM), for inactives: at the highest dose activity change, negative = growth inhibition, most hits filed as inhibitors. 420,000 tested, 12% active. AID 686979; also: potency is read from the fitted curve at half-maximal effect; nearly all actives have a fitted effect of over 55% in size
#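 Cell growth measured by CellTiter-Glo luminescence after a minimum 48 h, 37 C compound exposure with 20 nM CPT in Tdp1-knockout DT40 cells stably expressing hTDP1, seeded 400/well; qHTS titration format.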
# ELG1 DNA repair = inhibitors of ELG1-dependent DNA repair in HEK293T cells | HEK293T ELG1-luciferase reporter, luminescence, 16 h; DNA damage induced by 5-fluorouridine | Potency, µM (doses to about 46.1 µM), for inactives: at the highest dose activity change, negative = inhibition, most hits filed as inhibitors | 330,000 tested, 2.3% active | AID 504467; also: potency is read from the fitted curve at half-maximal effect; nearly all actives have a fitted effect of over 55% in size
#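 Step one: seed 2,000 cells per well. Step two: pin-transfer compound or DMSO alongside 5-fluorouridine. Step three: incubate 16 hr, 37 °C, 5% CO2. Step four: add ONE-Glo, wait 30 min, read luminescence.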
# TDP1 cell noCPT = qHTS for Inhibitors of human tyrosyl-DNA phosphodiesterase 1 (TDP1): qHTS in cells in absence of CPT; Potency, µM (series often up to 46.2 µM), for inactives: at the top dose activity change, negative = growth inhibition, usual class: inhibitors; 420,000 tested, 15% active; AID 686978, 2013; DT40 Tdp1-/- hTDP1 cells, no CPT, ATP luminescence, 48 h; also: potency is read from the fitted curve at half-maximal effect; nearly all actives have a fitted effect of over 55% in size
#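 Luminescent ATP content (CellTiter-Glo) served as the growth readout. Knockout chicken DT40 cells expressing human TDP1 were exposed to compounds without camptothecin for a minimum 48 hr at 37 °C.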
# IL1B secr inh = inhibitors of inflammasome signaling (IL-1 beta secretion); AID 743279; 360,000 tested, 4.7% active; THP-1 LPS/ATP IL-1B secretion, AlphaLISA, 16 h; stronger effect = lower value; activity change, % at 57.5 µM; in the data active = activity change below about -50%; inconclusive = mostly about -30% to -49%
#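 THP-1 cells pretreated 1 hr with compounds (up to 57.5 uM final), then stimulated with LPS (250 ng/mL final) plus ATP (1.25 mM final); secreted IL-1B measured by AlphaLISA after 16 hr, decreased signal indicating inhibition.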
# Giardia kill = Giardia lamblia killing. 340,000 tested, 0.15% active. activity change, % at 7.66 µM, hits read low. Giardia lamblia trophozoite viability; in the data active = activity change below about -80%; inconclusive = between about -30% and that limit;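 also: parasites exposed to compound for two days anaerobically before the ATP read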
#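 Each well holds 100 Giardia trophozoites and compound. After two days (48 hrs) at 37 deg C in anaerobic conditions, ATP is quantified by luminescence.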
# TDP1 inh = blocks human tyrosyl-DNA phosphodiesterase 1. recombinant TDP1, AlphaScreen DNA substrate cleavage. Q9NUW8. 350,000 tested, 0.28% active. Potency, µM (top dose mostly 130 µM), without a hit: top-dose activity change, negative = inhibition, most hits filed as inhibitors; also: potency is read from the fitted curve at half-maximal effect; nearly all actives have a fitted effect of over 40% in size
# Target sequence (Q9NUW8 whole entry, looked up): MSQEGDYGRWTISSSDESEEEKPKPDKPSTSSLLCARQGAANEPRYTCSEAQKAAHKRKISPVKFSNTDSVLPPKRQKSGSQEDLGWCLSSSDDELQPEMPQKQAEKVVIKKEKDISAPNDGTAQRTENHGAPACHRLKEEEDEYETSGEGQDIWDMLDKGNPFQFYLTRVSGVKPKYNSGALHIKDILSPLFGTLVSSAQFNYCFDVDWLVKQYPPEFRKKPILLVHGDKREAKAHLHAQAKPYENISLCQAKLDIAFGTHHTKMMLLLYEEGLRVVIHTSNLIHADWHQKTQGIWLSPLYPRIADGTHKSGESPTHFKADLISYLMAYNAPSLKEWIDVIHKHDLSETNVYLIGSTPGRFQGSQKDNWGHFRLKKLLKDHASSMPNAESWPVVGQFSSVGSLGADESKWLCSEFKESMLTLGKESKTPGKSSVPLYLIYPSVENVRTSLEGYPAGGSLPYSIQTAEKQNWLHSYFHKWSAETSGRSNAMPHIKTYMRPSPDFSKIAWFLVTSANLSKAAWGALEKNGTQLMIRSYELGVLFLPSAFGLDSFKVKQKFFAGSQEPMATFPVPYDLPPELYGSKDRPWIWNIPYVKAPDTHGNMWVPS
#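 E. coli-derived human Tdp1, 1 nM final. Cpd preinc 15 min RT; substrate 15 nM final, 5 min RT; AS bead mix 10 ug/ml final, 10 min RT. Signal loss = tyrosine-FITC cleavage. No-enzyme wells = max signal.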
# The depositor's hits bear a star; i = inactive; ? = inconclusive; nt = no result given; [ ] = remark or other dose. Compounds with a hit are over-represented: about 19% of the library has one in this group of screens. Unless noted, calls follow the shape of the dose curve; as a rule, active = well fitted curve in the direction sought with a large enough effect; inconclusive = small, poorly fitted or top-dose-only effect, or another doubt; inactive = no such curve, though single readings can be large; an effect the other way counts as inactive or inconclusive. % is scaled to controls: 0 for no effect and ±100 for the full control effect.
SMILES,TDP1 cell CPT,ELG1 DNA repair,TDP1 cell noCPT,IL1B secr inh,Giardia kill,TDP1 inh
O=C(c1ccc(=O)[nH]n1)N1CCN(S(=O)(=O)c2cccc(F)c2)CC1,6%,7%,-20%,8,20,0%
CCCCC/C=C\C/C=C\CCCCCCCC(=O)O[C@@H](CO)COC(=O)CCCCCCCCCCCCCCCCC,0%[4.12 µM],nt,-1%[4.12 µM],nt,nt,7%
CC(=O)c1c[nH]c(C(=O)NCc2ccccc2Cl)c1,8%,2%,-1%,9,8,nt
Cc1ccc(CNC(=O)COc2cccc3c2OC(C)(C)C3)cc1,?,4%,18µM*,-15,8,8%
CC(=O)c1c(C)cc(C)c(CSc2ccccn2)c1C,-9%,?,-19%,32,8,-11%
O=C(COCC(=O)Nc1cccc(C(F)(F)F)c1)Nc1cccc(C(F)(F)F)c1,?,-1%,26µM*,?,-7,5%
COc1ccc(F)cc1S(=O)(=O)NCCc1csc2nc(-c3cccc(C)c3)nn12,?,nt,?,nt,nt,5%
C(=C\c1nc(-c2ccncc2)no1)/c1ccccc1,-7%,5%,16µM*,-22,15,-3%
COC(=O)c1ccc(CSc2nc3ccc(S(=O)(=O)N4CCOCC4)cc3[nH]2)cc1,-26%,-9%,?,?,0,-3%
CCC(C(=O)NCCCN1CCCC1=O)n1c2ccccc2c2nc(=O)cc(C)n21 (stereo unspecified),3%,?,10%,-5,3,1%
Cc1ccc(S(=O)(=O)c2c(COC(=O)c3ccc(Cl)cc3)c(-c3ccccc3)nn2C)cc1,16µM*,-14%,?,0,-10,-2%
O=C(NCCc1ccc(Cl)cc1)c1cccn1-c1nnc(N2CCCC2)s1,23µM*,nt,?,nt,nt,11%
Cc1cc(C(=O)COC(=O)c2ccc(N)c([N+](=O)[O-])c2)c(C)n1-c1ccc2c(c1)OCO2,9.2µM*,15%,5.8µM*,0,4,6%
Clc1ccc(-c2nc3ccc(Br)cn3c2Cc2ccsc2)cc1,16µM*,nt,16µM*,44,nt,nt
Cn1c(=O)n(C)c2cc(NC(=O)CCl)ccc21,10µM*,?,12µM*,-91*,7,3%
COc1cc(=O)n2c(c1C(=O)NCc1ccco1)CCN(Cc1ccc3nsnc3c1)CC2,-9%,nt,-10%,nt,nt,nt
CC(C)Cn1c2nc3ccccc3nc2c2c(=O)n(CCN3CCOCC3)cnc21,?,?,?,-56*,13,10%
CCCNC(=O)C1(C)CCCN(C(=O)c2ccc(F)cc2Cl)C1 (stereo unspecified),1%,nt,-1%,15,nt,nt
C[C@@H]1CN([C@H](C)CO)C(=O)CCCn2cc(nn2)CO[C@H]1CN(C)C(=O)Nc1ccc(-c2cccs2)cc1,-13%,nt,-28%,9,nt,nt
C=CCn1c(N)c(C(=O)NCC2CCCO2)c2nc3ccccc3nc21 (stereo unspecified),?,10µM*,?,?,-9,1%
Cc1cccc(N2CCN(C(=O)CNC(=O)c3ccccc3)CC2)c1C,-11%,3%,?,-2,11,nt
O=C(Nc1ccc(NS(=O)(=O)c2ccccc2)cc1)c1ccc(Cl)cc1,-21%,16%,-12%,1,-8,1%
COc1ccc(CC(=O)OCC(=O)Nc2cc(Cl)ccc2C)cc1,-4%,8%,-4%,8,-3,-4%
Cn1cc(C(=O)N/N=C/C(Br)=C/c2ccccc2)ccc1=O,3.3µM*,-12%,2.3µM*,?,9,6%
COc1ccc(Cl)cc1NCCC(O)c1ccc(F)cc1 (stereo unspecified),18µM*,-1%,9.2µM*,-1,-7,nt
SMILES,TDP1 cell CPT,ELG1 DNA repair,TDP1 cell noCPT,IL1B secr inh,Giardia kill,TDP1 inh
COCCNC(=O)c1cc2c(c(-c3cccc(C#CC(C)(C)O)c3)n1)[C@@H](CCO)N(S(=O)C(C)(C)C)C2 (stereo partly specified),-24%,nt,-5%,28,nt,nt
Fc1ccc(/C=N/Nc2nc3ccccc3[nH]2)cc1F,?,?,?,?,48,9%
Cc1cccc(-n2ncc3c(Nc4c(C)cc(C)cc4C)ncnc32)c1,3.3µM*,nt,4.6µM*,nt,nt,-2%
Cc1cc(NCCCO)n2nc(-c3cccs3)cc2n1,27%,?,3%,nt,-1,7%
COc1ccc([C@@H]2[C@@H]3C(=O)N(C(C)(C)C)C(=O)[C@@H]3[C@]3(C)C(=O)N(c4ccc(C(F)(F)F)cc4)C(=O)N23)cc1,?,3%,16µM*,-7,-25,nt
Cc1cc(Br)ccc1NC(=O)c1coc(=O)c2ccccc12,-27%,nt,0%,nt,nt,2%
Cc1ccc(CN(C(=O)c2cc(=O)c3cc(C)cc(C)c3o2)C2CCS(=O)(=O)C2)cc1 (stereo unspecified),?,-9%,18µM*,-16,2,1%
CN(C)c1nc2cc(Cl)ccc2cc1CN(Cc1ccc2c(c1)OCO2)C(=O)c1ccoc1,15%[9.04 µM],nt,-28%,nt,nt,nt
OC[C@@H]1CN(Cc2ccco2)C[C@H](n2cnc3c(N4CCN(c5ccccc5)CC4)ncnc32)O1,23µM*,nt,23µM*,9,nt,nt
CCOC(=O)N1CCN(Cc2nc3c(c(=O)n(C)c(=O)n3C)n2Cc2ccc(F)cc2)CC1,?,?,?,-5,42,-3%
Cc1ccc(N(C)C(=O)CN2C(=O)CCc3cc(S(=O)(=O)N4CCOCC4)ccc32)cc1,-14%,nt,-1%,nt,nt,6%
CCCCNC(=O)C1c2ccccc2OCC(=O)N1Cc1cccnc1 (stereo unspecified),5%,nt,-23%,11,nt,nt

# Screening data (PubChem BioAssay)
